# Most compounds without a hit are left out; they make up all but 2.4% or so of the library.
# POLK inh: inhibitors of human DNA polymerase kappa; Q9UBT6; purified Pol kappa, fluorescent DNA synthesis assay, 10 min; Potency, µM (highest dose often 107 µM), for inactives: top-dose activity, negative = inhibition, hits mostly inhibitors; hit rate 0.53% among 400,000; AID 588579; further: on the % scale 0 is the no-effect control and ±100 the full control effect
#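 Activity was followed as the change in fluorescence between reads at 0 and 10 min after starting the reaction with 50 nM substrate. Beforehand, 10 nM polymerase had been preincubated with compound for 15 min at room temperature.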
# Pol beta inh: inhibitors of human DNA polymerase beta; Potency, µM (top dose mostly 114 µM), without a hit: at the top dose activity change, negative = inhibition, hits mostly inhibitors; Pol beta primer extension/strand displacement, fluorescence kinetic; P06746; hit rate 1.3% among 340,000; further: on the % scale 0 is the no-effect control and ±100 the full control effect
#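 10 nM enzyme + cpd, 15 min RT; start with substrate 50 nM final; read 0 min and after 10 min RT. Corrected, normalized data; 4-parameter Hill curve fit.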
# Pol eta inh: blocks human DNA polymerase eta activity | AID 588591 | Q9Y253 | hit rate 1.2% among 390,000 | Potency, µM (titrated, usually from 114 µM), for inactives: at the highest dose activity change, negative = inhibition, actives largely listed as inhibitors | recombinant Pol eta, fluorescent DNA replication assay; further: on the % scale 0 is the no-effect control and ±100 the full control effect
#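 Pol eta (10 nM) was preincubated with compounds for 15 min at room temperature, after which fluorescent replication substrate (50 nM final) was added to start the reaction. Fluorescence was read kinetically at 0 and 10 min.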
# L3MBTL1 inh: L3MBTL1 (human) inhibition; Q9Y468; AlphaScreen L3MBTL1–H3K9me1 peptide binding; Potency, µM (series often up to 57.1 µM), without a hit: at the highest dose activity, negative = inhibition, hits mostly inhibitors; hit rate 0.66% among 230,000; AID 485360; further: on the % scale 0 is the no-effect control and ±100 the full control effect; nearly all actives have a fitted effect of over 60% in size
# Target sequence (Q9Y468 whole entry, looked up): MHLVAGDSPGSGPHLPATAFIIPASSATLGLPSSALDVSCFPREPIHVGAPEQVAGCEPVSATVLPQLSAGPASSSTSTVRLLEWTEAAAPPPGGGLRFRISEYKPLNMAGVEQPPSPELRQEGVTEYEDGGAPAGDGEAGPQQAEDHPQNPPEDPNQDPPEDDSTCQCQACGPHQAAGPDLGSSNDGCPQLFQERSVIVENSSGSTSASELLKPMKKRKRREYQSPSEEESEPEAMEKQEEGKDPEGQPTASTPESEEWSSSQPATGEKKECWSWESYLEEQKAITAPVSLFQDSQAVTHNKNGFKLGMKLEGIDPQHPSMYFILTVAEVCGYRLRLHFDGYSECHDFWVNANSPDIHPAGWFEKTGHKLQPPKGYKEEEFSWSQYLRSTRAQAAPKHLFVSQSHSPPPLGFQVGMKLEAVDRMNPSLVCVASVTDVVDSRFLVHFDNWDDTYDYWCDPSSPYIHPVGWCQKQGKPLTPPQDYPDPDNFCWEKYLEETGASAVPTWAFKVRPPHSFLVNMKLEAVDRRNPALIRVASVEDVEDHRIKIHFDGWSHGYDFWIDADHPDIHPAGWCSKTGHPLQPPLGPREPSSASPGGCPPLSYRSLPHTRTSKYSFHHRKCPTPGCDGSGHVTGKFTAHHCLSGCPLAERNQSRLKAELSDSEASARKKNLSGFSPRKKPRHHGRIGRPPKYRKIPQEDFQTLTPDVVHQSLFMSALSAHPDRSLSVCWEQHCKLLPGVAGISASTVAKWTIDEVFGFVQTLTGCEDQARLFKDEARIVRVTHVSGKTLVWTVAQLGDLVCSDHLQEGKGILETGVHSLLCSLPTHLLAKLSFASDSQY
#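 Displacement of a biotinylated histone H3(1-15) peptide monomethylated at Lys9 (75 nM) from L3MBTL1 (50 nM) was measured by AlphaScreen after a 30 min room-temperature compound incubation; cefsulodin titration served as intraplate control.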
# Pol iota inh: blocks human DNA polymerase iota activity | Q9UNA4 | Pol iota fluorescent replication assay, 10 min | Potency, µM (top dose mostly 115 µM), for the others: at the top dose activity, negative = inhibition, hits mostly inhibitors | hit rate 1% among 390,000
#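 Pol iota at 10 nM preincubated 15 min with compounds at room temperature; reaction started with fluorescent substrate, 50 nM final. Fluorescence read kinetically at 0 and 10 min; buffer-only wells as negative control.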
# Active calls of the source: *; ? = inconclusive; · = no result given; [ ] = remark or other dose. The call rests on the fitted dose curve; in most records, active means well fitted curve in the direction sought with a large enough effect; inconclusive means small, poorly fitted or top-dose-only effect, or another doubt; inactive means no such curve, though single readings can be large; an effect the other way counts as inactive or inconclusive. Potency means the concentration at half of the fitted maximal effect.
SMILES,POLK inh,Pol beta inh,Pol eta inh,L3MBTL1 inh,Pol iota inh
Fc1ccc(CSc2nnc(-c3ccncc3)o2)cc1,0%,9%,-14%,3%,33%
CCOc1ncccc1C(=O)OCc1csc(CC(=O)Nc2ccccc2C)n1,11%,·,-20%,-1%,10%
CCCCn1c(SCC(=O)NCc2ccco2)nnc1-c1ccoc1C,35µM*,?,13µM*,·,?
COc1ccc(-n2nc3c(N4CCCC(C(=O)NCc5ccc(C)cc5)C4)nnc(C)c3c2C)cc1 (configuration not stated),-11%[60.1 µM],16µM*,?,·,10%
CC(C)CC1=C/C(=C/c2ccc(-c3ccccc3)o2)C(=O)O1,45µM*,16µM*,2.8µM*,?,20µM*
COc1cc2cc(Oc3ccc4ccc(=O)oc4c3)c(=O)oc2cc1O[C@@H]1O[C@H](CO)[C@@H](O)[C@H](O)[C@H]1O,45µM*,·,8.9µM*,32µM*,50µM*
COCCNC(=O)c1c[nH]c2ccc(S(=O)(=O)N3CCC4(CC3)OCCO4)cc2c1=O,-4%,-10%,-11%,9%,8%
CCCCn1c(N)c(N(CCC(C)C)C(=O)c2cc(Cl)nc3ccccc23)c(=O)[nH]c1=O,-8%,·,1%,32%,9%
O=C(NCC1CCCO1)c1cc(-c2ccncc2)nc2ccccc12 (configuration not stated),-14%,·,-10%,-4%,7%
CCCOc1ccc(/C(O)=C2/C(=O)C(=O)N(CCCN3CCOCC3)C2c2ccncc2)cc1 (configuration not stated),·,13µM*,·,?,·
CNc1ccc(C=O)cc1Br,-22%,·,·,·,18%
CCc1nn2c(=O)cc(COC(=O)c3cccc(NC(=O)c4ccccc4C)c3)nc2s1,-7%[60.1 µM],?,-17%,·,21%
COC(=O)c1ccc(COc2ccc3c(C)c(C)c(=O)oc3c2)o1,-6%,56µM*,-15%,-23%,?
CCOC(=O)C1CCCN(C(=O)c2ccc(CS(=O)(=O)c3ccc(C)cc3)o2)C1 (configuration not stated),-41%,?,18µM*,·,32µM*
CCOC(=O)c1cnc(NCc2ccccc2OC)c2ccccc12,-11%[60.1 µM],6%,?,·,-2%
Fc1ccccc1N1CCN(C(c2ccncc2)c2nnnn2C2CCCC2)CC1 (configuration not stated),-5%,4%,-13%,-1%,79µM*
CCN(c1ccccc1)c1nc(N)nc(C#N)n1,-16%,·,·,·,6%
Cc1ccc(NC(=O)c2cc(=O)n(Cc3ccccc3)c(=O)[nH]2)cc1C,1%,40µM*,-29%,·,?
O=C(/C=C/c1ccc2c(c1)OCO2)c1ccc(O)cc1O,-2%,·,-25%,·,?
S=c1[nH]nc(-c2ccccn2)n1/N=C/c1ccc(Br)s1,-4%,18%,-12%,28µM*,17%
Cc1ccc(/C=C2\SC(=S)N(/N=C/c3cc([N+](=O)[O-])ccc3O)C2=O)o1,20µM*,8.9µM*,10µM*,·,4.5µM*
CCc1ccc(S(=O)(=O)c2nnn3c2nc(Nc2cc(OC)cc(OC)c2)c2cc(Cl)ccc23)cc1,4%,17%,-17%,·,18%
Cc1cc(C)cc(NC(=O)Cc2noc3ccccc23)c1,-15%,3%,-16%,·,11%
O=C(NCc1ccccn1)C1CCN(S(=O)(=O)c2ccccc2)CC1,8%,14%,-10%,2%,-10%
NC(=O)CC[C@@H]1NC(=O)[C@H](CO)NC(=O)c2cc([N+](=O)[O-])cc(I)c2NCCCC[C@@H](C(N)=O)NC(=O)[C@H](Cc2ccc(O)cc2)NC1=O,-21%,2%,-20%,-7%,?
SMILES,POLK inh,Pol beta inh,Pol eta inh,L3MBTL1 inh,Pol iota inh
O=C(CCCCCn1c(=S)[nH]c2cc3c(cc2c1=O)OCO3)N1CCN(C(=O)c2ccco2)CC1,-30%,?,?,6%,28µM*
Cc1ccc(NC(=O)Cn2c(CCC(=O)O)ccc2-c2cccs2)cc1,4%,?,79µM*,·,-24%
Cc1ccc(C)c(N2CCN(C(c3ccc(F)cc3)c3nnc(-c4ccccc4)o3)CC2)c1 (configuration not stated),?,10%,-8%,·,89µM*
O=C(Sc1cccc2cccnc12)c1ccc(F)cc1,·,3%,·,4.5µM*,·
O=C(O)c1ccc2c(=O)n3c(nc2c1)/C(=C/c1ccc(C(F)(F)F)cc1)CC3,4%,5%,?,·,79µM*
CCOc1ccc(CNC(=O)C2CCN(C(=O)c3ccc(-n4ccc5ccccc54)s3)CC2)cc1,-18%,0%,-4%,·,89µM*
CCOC(=O)c1cccc(NC(=O)c2cncc(Br)c2)c1,79µM*,4%,2%,14%,89µM*
N#Cc1c2c(c(-c3ccco3)[nH]c1=O)CCCC2,?,2%,-6%,-2%,28µM*
CCCCCCCCCCCC(=O)[O][Sn]([CH2]CCC)([CH2]CCC)[O]C(=O)CCCCCCCCCCC,-13%[60.1 µM],·,·,·,·
Cc1csc(NC(=O)Nc2ccc(Cl)cc2)n1,-35%,28µM*,?,22%,?
CS(=O)(=O)c1nsc2nc(=O)c(/C=C3\C=Nc4ccccc43)c(N)n12,-18%,21%,?,·,-3%
CCc1ccccc1NC(=O)C1CCCN1S(=O)(=O)c1ccc(-c2ccc(=O)[nH]n2)s1 (configuration not stated),-25%,-28%,40µM*,·,?
Cn1c(=O)[nH]c(=O)c2c1nc(N1CCOCC1)n2Cc1ccccc1,-8%,-3%,-5%,·,5%
Cc1[nH]c(=O)nc(SCc2cccc(Cl)c2)c1C#N,-20%,71µM*,-8%,·,24%
Cc1cc(F)ccc1NC(=O)CCS(=O)(=O)c1ccc2c(c1)NC(=O)CO2,4%,6%,-11%,·,11%
O=C(O)CCc1ccc(-c2ccc(Br)cc2)n1CC(=O)O,-23%,35µM*,?,?,?
CCN1CCN(CCOCCOc2ccccc2-c2ccccc2)CC1,·,6%,·,-2%,·
COc1cc(C(CC(=O)NCc2ccccc2Cl)N2Cc3ccccc3C2=O)cc(OC)c1OC (configuration not stated),-27%,13%,-11%,·,13%
COc1ccc(N2Cc3cccc(C(=O)O)c3C2=O)cc1,?,7.1µM*,4µM*,·,?
CCc1c(N)nc(N)nc1Nc1ccccc1C,-1%,·,-15%,·,10%
